# Experimental data: PubChem BioAssay (NCATS)
# Records with an inconclusive call do not appear. A call without a number means that no potency is given here. Unmarked numbers belong to inactive results. Active and inactive are the calls of the source. Unless noted, calls come from the whole dose curve; as a rule, active = well fitted curve in the direction sought with a large enough effect; inconclusive = small, poorly fitted or top-dose-only effect, or another doubt; inactive = no such curve, though single readings can be large; an effect the other way counts as inactive or inconclusive.
# Tests used:
# [1] = qHTS for Inhibitors of Plasmodium falciparum (DD2) proliferation (AID 504314);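 note: parasite DNA measured by SYBR Green fluorescence after red cell lysis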
# Summary of the method: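 Erythrocytes infected with P. falciparum (0.3% parasitemia, 2.5% hematocrit final) were incubated with compounds for 72 h at 37C, 5% CO2. Parasite DNA was detected by SYBR Green I fluorescence after saponin/Triton lysis, normalized to artemisinin (0.29 uM) and DMSO controls.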
# [2] = qHTS for Inhibitors of Plasmodium falciparum (GB4) proliferation (AID 504315); note: nearly all actives have a fitted effect of over 50% in size
# Summary of the method: (§1)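 Erythrocytes infected with P. falciparum line (0.3% parasitemia, 2.5% hematocrit final) incubated with compounds 72 h at 37 °C, 5% CO2; SYBR Green lysis buffer added, fluorescence read next day. Normalized to 0.29 uM artemisinin and DMSO.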
# [3] = qHTS for Inhibitors of Plasmodium falciparum (7G8) proliferation (AID 504316); note: series mostly up to about 6.7 µM; nearly all actives have a fitted effect of over 65% in size
# Summary of the method: as §1
# [4] = qHTS for Inhibitors of Plasmodium falciparum (HB3) proliferation (AID 504318); note: nearly all actives have a fitted effect of over 60% in size
# Summary of the method: as §1
# [5] = qHTS for Inhibitors of Plasmodium falciparum (CP250) proliferation (AID 504320)
# Summary of the method: as §1
# [6] = biological target: Atrial natriuretic peptide receptor 1 (Homo sapiens) (UniProt P16066); assay: Natriuretic polypeptide receptor (hNpr1) antagonism - Pilot CMLD screen (AID 1347052; calls by dose curve;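 note: cGMP level read as GloSensor luciferase luminescence after agonist stimulation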; note: potency is the fitted concentration of half-maximal effect)
# Sequence of Atrial natriuretic peptide receptor 1 (Homo sapiens) (P16066 whole entry, looked up): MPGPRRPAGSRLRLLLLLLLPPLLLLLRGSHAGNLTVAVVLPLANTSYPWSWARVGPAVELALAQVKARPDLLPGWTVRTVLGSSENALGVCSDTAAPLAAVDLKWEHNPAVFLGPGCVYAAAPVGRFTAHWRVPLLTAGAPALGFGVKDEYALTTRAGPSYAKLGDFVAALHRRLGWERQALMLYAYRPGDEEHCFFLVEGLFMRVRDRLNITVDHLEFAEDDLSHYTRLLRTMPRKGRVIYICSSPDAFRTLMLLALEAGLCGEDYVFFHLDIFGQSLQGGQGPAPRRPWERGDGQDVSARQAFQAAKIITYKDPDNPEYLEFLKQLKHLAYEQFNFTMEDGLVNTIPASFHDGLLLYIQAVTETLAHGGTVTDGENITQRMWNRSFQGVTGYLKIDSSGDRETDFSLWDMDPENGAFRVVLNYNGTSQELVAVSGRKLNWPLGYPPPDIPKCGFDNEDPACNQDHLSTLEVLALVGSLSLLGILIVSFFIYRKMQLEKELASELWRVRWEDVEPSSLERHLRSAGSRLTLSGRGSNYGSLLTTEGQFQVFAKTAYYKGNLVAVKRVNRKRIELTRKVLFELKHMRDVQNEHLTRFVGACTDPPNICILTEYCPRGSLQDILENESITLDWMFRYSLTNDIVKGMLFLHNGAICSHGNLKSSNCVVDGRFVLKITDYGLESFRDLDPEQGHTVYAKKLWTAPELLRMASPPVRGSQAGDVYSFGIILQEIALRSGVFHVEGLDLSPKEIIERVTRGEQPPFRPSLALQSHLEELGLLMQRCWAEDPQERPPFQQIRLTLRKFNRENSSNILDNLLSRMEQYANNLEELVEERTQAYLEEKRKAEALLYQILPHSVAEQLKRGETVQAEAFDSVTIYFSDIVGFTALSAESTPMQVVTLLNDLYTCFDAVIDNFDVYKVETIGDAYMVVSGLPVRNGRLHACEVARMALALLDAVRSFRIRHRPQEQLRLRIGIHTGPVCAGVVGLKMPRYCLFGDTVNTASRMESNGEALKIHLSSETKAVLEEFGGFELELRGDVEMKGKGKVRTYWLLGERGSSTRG
Compound,Potency [1],Potency [2],Potency [3],Potency [4],Potency [5],Potency [6],"activity, negative = inhibition [1]"
CC1=CC[C@@H](C)O[C@@]2(C1)C(=O)Nc1ccccc12,inactive,inactive,inactive,inactive,inactive,inactive,–
C#CCCCON=C1C[C@@H](O)[C@H](O)[C@H]2[C@@H]3C(=O)N(c4ccc(F)cc4F)C(=O)[C@@H]3CC[C@@H]12,inactive,inactive,inactive,inactive,inactive,422 nM (active),–
CCOC(=O)CCN1C(=O)[C@@H]2[C@H]3[C@H](O)[C@H](O)CC(=NOCC(C)C)[C@@H]3CC[C@H]2C1=O,inactive,inactive,inactive,inactive,inactive,inactive,–
CCN1C(=O)NC(CCc2ccccc2)C(C(C)=O)=C1C (configuration not stated),inactive,inactive,inactive,inactive,inactive,inactive,–
O=C1OCCC=C1C(O)CCc1ccccc1 (configuration not stated),inactive,inactive,inactive,inactive,inactive,inactive,–
COC(=O)C12C[C@H](C)C3C(C)C(c4ccccc4C31)N2C(=O)C(F)(F)F (some centres not stated),inactive,inactive,inactive,inactive,inactive,inactive,–
OC[C@@H](O)[C@@H](O)CCc1ccccc1,inactive,inactive,inactive,inactive,inactive,inactive,–
Cc1ccc(S(=O)(=O)OCCc2ccccc2)cc1,inactive,inactive,inactive,inactive,inactive,inactive,–
CCN1C(=O)N[C@@H](CCc2ccccc2)[C@@H](C(=O)OC)[C@H]1C,–,inactive,inactive,inactive,inactive,inactive,2.52% [at 1.12 µM]
C=CCOC(=O)C(C(=O)CC)[C@@H](NC(=O)OC)c1ccc(F)cc1 (some centres not stated),inactive,inactive,inactive,inactive,inactive,inactive,–
COC[C@@H](O)[C@H]1OCc2cccc(OC)c2[C@H]1C=Cc1ccccc1,inactive,inactive,inactive,inactive,inactive,inactive,–
COC(=O)CCCC1=CC2=C(c3ccccc3)C(=O)C(C)(OC(=O)C3CCCC3)C(=O)C2=CN1C1CCCCC1 (configuration not stated),inactive,inactive,inactive,inactive,inactive,inactive,–
O=C1C=C(c2ccccc2)CCC1,inactive,inactive,inactive,inactive,inactive,inactive,–
C[C@@H]1[C@@H](c2ccccc2)Cc2nc3ccccc3nc2C[C@H]1C(=O)N1CCCC1,inactive,inactive,inactive,inactive,inactive,inactive,–
CCOC(=O)NN=C1C[C@@H](O)[C@@H](O)[C@@H]2[C@H]3C(=O)N([C@@H](C)c4ccccc4)C(=O)[C@@H]3CC[C@H]12,inactive,inactive,inactive,inactive,inactive,inactive,–
C=C(CCN1C=C(C(=O)OCC)C(c2ccccc2)NC1=O)OC (configuration not stated),inactive,inactive,inactive,inactive,inactive,inactive,–
COC1=C[C@H](C(=O)NCCOC(C)=O)[C@@]2(C)Cc3ccccc3[C@@H]2CC1=O,inactive,inactive,inactive,inactive,inactive,inactive,–
COc1ccc2c(c1)CO[C@H]([C@H](O)CBr)[C@H]2C=Cc1ccccc1,inactive,inactive,inactive,inactive,inactive,inactive,–
COC(=O)C1=C[C@]2(c3ccccc3C[C@H](OC)[C@@H]2C)[C@H]2C=C[C@H]1C2,inactive,inactive,inactive,inactive,inactive,inactive,–
C#CCCCON=C1C[C@@H](O)[C@H](O)[C@H]2[C@@H]3C(=O)N(c4cccc(Oc5ccccc5)c4)C(=O)[C@@H]3CC[C@@H]12,inactive,inactive,inactive,inactive,inactive,inactive,–
COC(=O)N[C@@H](CCc1ccccc1)[C@]1(C(=O)OC)CCCC1=O,inactive,inactive,inactive,inactive,inactive,inactive,–
CCOC(=O)OC[C@H]1O[C@H](c2cc(C)cc(C)c2)C=C[C@H]1OC(=O)OCC,inactive,inactive,inactive,inactive,inactive,inactive,–
C#CCN1C(=O)CC[C@@]23C1=NC(C(=O)OC)=C(C(=O)OC)[C@@H]2N(Cc1ccccc1)c1ccccc13,inactive,inactive,inactive,inactive,inactive,inactive,–
C=CC1=C2C=C(C3CC3)N(Cc3ccc4c(c3)OCO4)C=C2C(=O)C(C)(OC(=O)c2ccco2)C1=O (configuration not stated),–,inactive,inactive,inactive,inactive,inactive,4.05% [at 1.12 µM]
C=CCN1c2ccccc2[C@]23C[C@@H](C(=O)OC)N(C(=O)Nc4ccc(C(F)(F)F)cc4)C2=NC(C(=O)OC)=C(C(=O)OC)[C@H]13,inactive,inactive,inactive,inactive,inactive,inactive,–
C=CCOC(=O)[C@H](O)[C@@H](O)C(=O)OCC=C,inactive,inactive,inactive,inactive,inactive,inactive,–

Compound,Potency [1],Potency [2],Potency [3],Potency [4],Potency [5],Potency [6],"activity, negative = inhibition [1]"
Cc1ccc(S(=O)(=O)NC(CCc2ccccc2)CC(=O)C(C)(C)C)cc1 (configuration not stated),inactive,inactive,inactive,inactive,inactive,inactive,–
CCCCC1=CC2=C(c3ccco3)C(=O)C(C)(OC(=O)c3ccc(OC)cc3)C(=O)C2=CN1Cc1ccccc1 (configuration not stated),inactive,inactive,inactive,inactive,inactive,inactive,–
Cc1cc(C)cc(CO[C@H]2C=C[C@@H](c3ccccc3)O[C@H]2CO)c1,inactive,inactive,inactive,inactive,inactive,inactive,–
C=CCCC1(CCC)C(=O)C(=C(O)c2ccccc2)C(=O)C(CCC)=C1OC (configuration not stated),inactive,inactive,inactive,inactive,inactive,inactive,–
COc1ccc(NC(=O)N2CCc3nc(-c4ccccc4)c4c(c3C2)CO[C@@H](C)C4)cc1,inactive,inactive,inactive,inactive,inactive,inactive,–
COc1ccc2c(c1)O[C@H](c1ccc3c(c1)OCO3)[C@@H](OC(=O)Nc1ccc(C)c(Br)c1)C2=O,inactive,inactive,inactive,inactive,inactive,inactive,–
CC(C)(C)c1ccc(O[C@@H]2[C@H](O)CO[C@H]2C=CC#Cc2ccccc2)cc1,inactive,inactive,inactive,inactive,inactive,inactive,–
Cc1ccc(C#C[C@@H]2C=C[C@H](Oc3ccc4c(c3)OCO4)[C@@H](CO)O2)c(C)c1,inactive,inactive,inactive,inactive,inactive,inactive,–
CC(C)=CCCC(C)=CCON=C1C[C@@H](O)[C@@H](O)[C@@H]2[C@H]3C(=O)N(C[C@@H]4CCCO4)C(=O)[C@@H]3CC[C@H]12,inactive,inactive,inactive,inactive,inactive,inactive,–
C=C(C(C)=O)C(O)c1ccc([N+](=O)[O-])cc1 (configuration not stated),inactive,inactive,inactive,inactive,inactive,1880 nM (active),–
COc1cccc([C@@H]2Oc3ccc(OC)cc3[C@H](O)[C@@H]2O)c1,inactive,inactive,inactive,inactive,inactive,inactive,–
COc1ccc(-c2nc(-c3ccccc3)oc2NC(C)c2ccccc2)cc1 (configuration not stated),inactive,inactive,inactive,inactive,inactive,inactive,–
CCCCC1=CC2=C(c3ccco3)C(=O)C(C)(OC(=O)c3ccc(OC)cc3)C(=O)C2=CN1CC1CC1 (configuration not stated),inactive,inactive,inactive,inactive,inactive,inactive,–
COC(=O)C1=C(C)N(Cc2ccccc2)C(=S)NC1c1ccc(Br)cc1 (configuration not stated),inactive,inactive,inactive,inactive,inactive,inactive,–
CC(=O)OC[C@H]1O[C@H](CC=NOC[C@@H](O)[C@H]2O[C@@H]3OC(C)(C)O[C@H]3[C@@H]2O)C=C[C@H]1OC(C)=O,inactive,inactive,inactive,inactive,inactive,inactive,–
COC(=O)C1(C(=O)OC)CC=CCc2ccccc2[C@H]1C[N+](=O)[O-],inactive,inactive,inactive,inactive,inactive,inactive,–
C[C@@H]1C=CCCO[C@]12C(=O)N(CC1CC1)c1ccccc12,inactive,inactive,inactive,inactive,inactive,inactive,–
CCN(CC)CCCN=C1NC(c2cccc(C(F)(F)F)c2)C(C(=O)OC)=C(C)N1CC (configuration not stated),inactive,inactive,inactive,inactive,inactive,inactive,–
CCOC(=O)C1(C(=O)OCC)Cc2ccc(C(C)=O)cc2C1,inactive,inactive,inactive,inactive,inactive,inactive,–
COCCN1C(=O)NC(c2cccc(F)c2)C(C(=O)OC)=C1C (configuration not stated),inactive,inactive,inactive,inactive,inactive,inactive,–
O=C1CCCC1C(O)c1ccc2ccccc2c1 (configuration not stated),inactive,inactive,inactive,inactive,inactive,inactive,–
CC(=O)OC[C@H]1O[C@H](CC=NOC[C@@H](C)[C@H](OCc2ccccc2)C(C)C)C=C[C@@H]1OC(C)=O,inactive,inactive,inactive,inactive,inactive,inactive,–
COC1=C[C@H](C(=O)NCCNC(C)=O)[C@H](C)[C@@H](c2ccccc2)CC1=O,inactive,inactive,inactive,inactive,inactive,inactive,–
COC(=O)C1=C(C)N(Cc2ccccc2)C(=O)NC1c1ccccc1 (configuration not stated),inactive,inactive,inactive,inactive,inactive,inactive,–
COC(=O)CCCC1=CC2=C(c3ccccc3)C(=O)C(C)(OC(=O)C3CCCC3)C(=O)C2=CN1CCCCO (configuration not stated),inactive,inactive,inactive,inactive,inactive,inactive,–
C=CC[C@@H]1C=C[C@H](ON=C[C@@H](C)[C@H](OCc2ccccc2)C(C)C)[C@H](CO)O1,inactive,inactive,inactive,inactive,inactive,inactive,–
